Active and inactive are the calls of the source. Calls follow the shape of the dose curve; as a rule, active = well fitted activation curve with a large enough effect; inactive = flat fitted curve, though single readings scatter.
Target: Pyruvate kinase PKM (Homo sapiens) (UniProt P14618)
Test: qHTS for Activators of Human Muscle Isoform Pyruvate Kinase: Extended Characterization Using A Lactate Dehydrogenase (LDH) Assay
Details: purified hPK-M2, LDH-coupled NADH fluorescence kinetic
Excerpt: Human pyruvate kinase muscle 2 (hPK-M2)enzyme was supplied as a highly purified (>95% pure) preparation from Harvard Medical School and a secondary assay was used to evaluate compounds. This assay couples the formation of pyruvate from hPK-M2 using lactate dehydrogenase (LDH) and NADH. The depletion of NADH is followed in a fluorescent-based kinetic assay that follows the formation of pyruvate to lactate, as catalyzed LDH (described by Hannaert et al., 2002)1 Pyruvate kinase substrates, PEP and ADP, were present in the assay at 0.1 mM and 4 mM respectively. In this kinetic assay initial rates were determined by following the fluorescence of NADH depletion. NIH Chemical Genomics Center [NCGC] NIH Molecular Libraries Probe Centers Network [MLPCN] MLPCN Grant: MH085679 Assay Submitter (PI): Matthew G. Vander Heiden, Harvard Medical School
Three uL of substrate mix (final concentration, 50 mM Tris-Cl pH 8.0, 200 mM KCl, 15 mM MgCl2, 0.1 mM PEP, 4.0 mM ADP, and 0.2 mM NADH) was dispensed into black-solid 1536 well plates. 23 nL of compounds were delivered by a pin tool and 1 uL of enzyme mix (final concentrations, 10 nM hPK-M2 and 1 uM of LDH) was added. Plates were immediately placed in ViewLux (Perkin Elmer) and NADH fluorescence was determined at 30 second exposure intervals for between 3 and 6 minutes. Data were normalized to the uninhibited and EC100 activation using known activators such as fructose-bis-phosphate.

Sequence of Pyruvate kinase PKM (Homo sapiens) (P14618 whole entry, looked up, canonical isoform): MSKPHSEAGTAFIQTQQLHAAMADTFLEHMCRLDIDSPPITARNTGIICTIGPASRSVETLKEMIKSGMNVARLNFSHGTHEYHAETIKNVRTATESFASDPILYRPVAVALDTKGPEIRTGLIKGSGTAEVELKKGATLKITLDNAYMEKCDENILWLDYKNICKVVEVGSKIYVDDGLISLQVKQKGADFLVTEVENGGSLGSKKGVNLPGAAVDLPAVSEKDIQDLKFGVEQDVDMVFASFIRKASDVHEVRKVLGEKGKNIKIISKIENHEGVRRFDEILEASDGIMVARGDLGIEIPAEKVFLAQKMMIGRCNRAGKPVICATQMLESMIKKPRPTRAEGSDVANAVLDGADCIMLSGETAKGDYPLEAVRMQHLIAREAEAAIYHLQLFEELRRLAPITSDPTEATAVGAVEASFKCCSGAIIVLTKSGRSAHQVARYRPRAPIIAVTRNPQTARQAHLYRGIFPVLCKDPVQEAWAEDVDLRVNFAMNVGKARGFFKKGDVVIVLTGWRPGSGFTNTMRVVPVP

Potency, active:
Cc1cc2c(s1)c1cnn(Cc3c(Cl)ccc(C)c3F)c(=O)c1n2C 562 nM
Cc1cc2c(s1)c1cnn(Cc3cc(F)ccc3F)c(=O)c1n2C 447 nM
COc1cccc(Cn2ncc3c4sc(S(C)=O)cc4n(C)c3c2=O)c1 (stereo not given) 146 nM
Cc1cc2c(s1)c1cnn(Cc3ccc(F)cc3F)c(=O)c1n2C 224 nM
Cc1cc2c(s1)c1cnn(Cc3cc(F)c(F)cc3F)c(=O)c1n2C 398 nM
